From ChEMBL document CHEMBL3988442, “University of Dundee, Small-Polar-MMV Screening Library” (2021)
For some assays here: Potency and affinity values are given separately.

Assays:
Design in all cases: scale not given: direction of the effect not stated beside the values
[1] = target: Protein translocase subunit SecA (Escherichia coli (strain K12)) (UniProt P10408); assay: Assay to Identify E. coli SecA ATPase Inhibitors; type: functional; conditions: 30 µM
[2] = target: T1, Ubiquitin-activating enzyme e1, putative (Leishmania donovani (strain BPK282A1)) (UniProt E9BSI1); assay: Leishmania donovani Ubiquitin Activating Enzyme (LdE1); type: functional; conditions: 30 µM
T1 sequence (whole entry): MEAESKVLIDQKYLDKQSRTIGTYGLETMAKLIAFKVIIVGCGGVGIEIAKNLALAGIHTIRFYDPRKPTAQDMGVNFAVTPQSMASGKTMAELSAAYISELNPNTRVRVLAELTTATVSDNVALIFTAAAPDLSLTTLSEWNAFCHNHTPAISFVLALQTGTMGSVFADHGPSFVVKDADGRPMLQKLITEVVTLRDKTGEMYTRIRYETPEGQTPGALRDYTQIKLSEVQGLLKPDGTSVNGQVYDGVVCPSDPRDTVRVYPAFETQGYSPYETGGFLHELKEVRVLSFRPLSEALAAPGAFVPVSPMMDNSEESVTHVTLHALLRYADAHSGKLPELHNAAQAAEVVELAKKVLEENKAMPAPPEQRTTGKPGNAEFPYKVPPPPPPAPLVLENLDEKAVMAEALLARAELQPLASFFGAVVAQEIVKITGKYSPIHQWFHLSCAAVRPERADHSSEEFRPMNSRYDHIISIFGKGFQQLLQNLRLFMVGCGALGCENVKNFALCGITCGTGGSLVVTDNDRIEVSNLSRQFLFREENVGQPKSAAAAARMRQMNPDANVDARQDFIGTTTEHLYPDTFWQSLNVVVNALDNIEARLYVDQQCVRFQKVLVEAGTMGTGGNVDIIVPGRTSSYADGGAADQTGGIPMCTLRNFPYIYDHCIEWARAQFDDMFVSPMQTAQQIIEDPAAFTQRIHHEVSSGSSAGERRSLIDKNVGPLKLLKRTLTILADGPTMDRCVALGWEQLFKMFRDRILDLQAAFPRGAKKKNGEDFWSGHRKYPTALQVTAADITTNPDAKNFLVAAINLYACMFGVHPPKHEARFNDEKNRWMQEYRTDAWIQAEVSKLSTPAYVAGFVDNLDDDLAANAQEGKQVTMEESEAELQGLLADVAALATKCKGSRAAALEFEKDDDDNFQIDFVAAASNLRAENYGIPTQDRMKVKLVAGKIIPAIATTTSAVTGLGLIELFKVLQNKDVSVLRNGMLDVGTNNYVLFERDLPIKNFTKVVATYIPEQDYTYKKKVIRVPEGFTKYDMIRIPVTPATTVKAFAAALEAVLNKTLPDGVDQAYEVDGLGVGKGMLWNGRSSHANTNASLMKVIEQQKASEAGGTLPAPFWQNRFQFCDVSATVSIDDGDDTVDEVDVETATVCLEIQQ

[3] = target: AMP-activated protein kinase, AMPK (Homo sapiens) (UniProt P54646+O43741+P54619+Q9UGJ0+Q9Y478+Q13131+Q9UGI9); assay: AMP-dependent Kinase enzyme assay. An in vitro enzyme assay that detects ADP turnover that is directly proportional to AMPK activity. This uses naive AMPK that is activated during the assay with MK-8722; type: functional; conditions: 30 µM
[4] = target: Sialic acid-binding Ig-like lectin 9 (Homo sapiens) (UniProt Q9Y336); assay: Hs-Siglec9 ALPHAscreen SOP 20170721; conditions: 10 µM
Trypanosoma cruzi = assay: Trypanosoma cruzi phosphomannomutase and mannose-1-phosphate guanylyltransferase assay; type: functional; conditions: 10 µM
[5] = target: T2, Arginase-2, mitochondrial (Homo sapiens) (UniProt P78540); assay: in vitro enzyme assay to detect the production of urea directly proportional to the activity of Arginase II; type: functional; conditions: 33.3 µM; further: in the data most compounds retested in dose-response had high values
T2 sequence (whole entry): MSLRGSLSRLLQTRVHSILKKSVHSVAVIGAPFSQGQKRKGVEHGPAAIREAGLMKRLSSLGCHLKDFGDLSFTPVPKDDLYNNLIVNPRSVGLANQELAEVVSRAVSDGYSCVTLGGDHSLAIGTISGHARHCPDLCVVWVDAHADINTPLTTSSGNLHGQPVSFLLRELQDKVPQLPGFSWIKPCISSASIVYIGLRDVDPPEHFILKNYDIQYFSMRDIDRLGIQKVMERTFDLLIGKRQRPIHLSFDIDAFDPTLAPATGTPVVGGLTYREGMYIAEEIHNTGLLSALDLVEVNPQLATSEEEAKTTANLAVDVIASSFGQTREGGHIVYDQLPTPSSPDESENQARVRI

[6] = target: T3, Proteasome subunit beta (Trypanosoma cruzi) (UniProt O96673); assay: Trypanosoma cruzi proteasome chymotrypsin-like activity (TcProtChymo) assay.; further: in the data most compounds retested in dose-response had high values; type: functional; conditions: 9.37 µM
T3 sequence (whole entry): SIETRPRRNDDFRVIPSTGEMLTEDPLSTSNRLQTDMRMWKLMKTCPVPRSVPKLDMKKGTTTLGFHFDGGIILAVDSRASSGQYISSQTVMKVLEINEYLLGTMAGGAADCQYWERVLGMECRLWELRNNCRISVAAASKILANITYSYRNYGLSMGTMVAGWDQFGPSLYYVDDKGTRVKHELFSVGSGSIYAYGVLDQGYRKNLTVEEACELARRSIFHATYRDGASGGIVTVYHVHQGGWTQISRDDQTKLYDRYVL

Homo sapiens = organism: Homo sapiens; assay: To identify inhibition of the IFN signalling (Jak-Stat) pathway via expression of an eGFP reporter gene under the control of an IFN-stimulated response element (ISRE) containing MxA promoter.; type: functional; conditions: 30 µM
[7] = target: T4, Tyrosyl-tRNA synthetase, putative (Trypanosoma cruzi (strain CL Brener)) (UniProt Q4DSP6); assay: Trypanosoma cruzi tyrosyl tRNA synthetase (TcYRS) _High Tyrosine SOP; type: functional; conditions: 30 µM; further: in the data most compounds retested in dose-response had high values
T4 sequence (whole entry): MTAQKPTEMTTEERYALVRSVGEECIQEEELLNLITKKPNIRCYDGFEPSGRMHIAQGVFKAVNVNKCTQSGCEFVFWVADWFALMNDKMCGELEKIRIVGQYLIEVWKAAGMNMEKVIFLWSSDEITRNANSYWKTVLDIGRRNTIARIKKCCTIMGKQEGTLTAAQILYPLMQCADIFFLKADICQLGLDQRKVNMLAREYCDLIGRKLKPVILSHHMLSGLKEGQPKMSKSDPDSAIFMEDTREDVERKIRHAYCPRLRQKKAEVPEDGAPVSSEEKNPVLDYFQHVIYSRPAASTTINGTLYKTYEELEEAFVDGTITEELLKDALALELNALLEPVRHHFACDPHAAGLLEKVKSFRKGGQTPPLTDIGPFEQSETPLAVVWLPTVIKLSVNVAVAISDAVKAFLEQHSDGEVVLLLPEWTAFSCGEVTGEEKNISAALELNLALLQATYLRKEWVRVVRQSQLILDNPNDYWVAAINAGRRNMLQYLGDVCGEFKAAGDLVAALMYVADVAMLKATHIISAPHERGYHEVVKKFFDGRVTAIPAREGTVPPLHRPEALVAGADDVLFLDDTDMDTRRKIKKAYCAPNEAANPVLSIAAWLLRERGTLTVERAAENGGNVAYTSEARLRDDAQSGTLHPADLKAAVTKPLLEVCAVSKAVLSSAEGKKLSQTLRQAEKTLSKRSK

[8] = target: T4, Tyrosyl-tRNA synthetase, putative (Trypanosoma cruzi (strain CL Brener)); assay: Trypanosoma cruzi tyrosyl tRNA synthetase (TcYRS) SOP; type: functional; conditions: 30 µM
[9] = target: Chromo domain-containing protein 1 (Saccharomyces cerevisiae (strain ATCC 204508 / S288c) (Baker's yeast)) (UniProt P32657); assay: ScCHD-1 Enzyme Inhibition Assay; type: functional; conditions: 30 µM; further: in the data most compounds retested in dose-response had high values
Chromo domain-containing protein 1 (Saccharomyces cerevisiae (strain ATCC 204508 / S288c) (Baker's yeast)), sequence (P32657 whole entry, the tested form may be a part): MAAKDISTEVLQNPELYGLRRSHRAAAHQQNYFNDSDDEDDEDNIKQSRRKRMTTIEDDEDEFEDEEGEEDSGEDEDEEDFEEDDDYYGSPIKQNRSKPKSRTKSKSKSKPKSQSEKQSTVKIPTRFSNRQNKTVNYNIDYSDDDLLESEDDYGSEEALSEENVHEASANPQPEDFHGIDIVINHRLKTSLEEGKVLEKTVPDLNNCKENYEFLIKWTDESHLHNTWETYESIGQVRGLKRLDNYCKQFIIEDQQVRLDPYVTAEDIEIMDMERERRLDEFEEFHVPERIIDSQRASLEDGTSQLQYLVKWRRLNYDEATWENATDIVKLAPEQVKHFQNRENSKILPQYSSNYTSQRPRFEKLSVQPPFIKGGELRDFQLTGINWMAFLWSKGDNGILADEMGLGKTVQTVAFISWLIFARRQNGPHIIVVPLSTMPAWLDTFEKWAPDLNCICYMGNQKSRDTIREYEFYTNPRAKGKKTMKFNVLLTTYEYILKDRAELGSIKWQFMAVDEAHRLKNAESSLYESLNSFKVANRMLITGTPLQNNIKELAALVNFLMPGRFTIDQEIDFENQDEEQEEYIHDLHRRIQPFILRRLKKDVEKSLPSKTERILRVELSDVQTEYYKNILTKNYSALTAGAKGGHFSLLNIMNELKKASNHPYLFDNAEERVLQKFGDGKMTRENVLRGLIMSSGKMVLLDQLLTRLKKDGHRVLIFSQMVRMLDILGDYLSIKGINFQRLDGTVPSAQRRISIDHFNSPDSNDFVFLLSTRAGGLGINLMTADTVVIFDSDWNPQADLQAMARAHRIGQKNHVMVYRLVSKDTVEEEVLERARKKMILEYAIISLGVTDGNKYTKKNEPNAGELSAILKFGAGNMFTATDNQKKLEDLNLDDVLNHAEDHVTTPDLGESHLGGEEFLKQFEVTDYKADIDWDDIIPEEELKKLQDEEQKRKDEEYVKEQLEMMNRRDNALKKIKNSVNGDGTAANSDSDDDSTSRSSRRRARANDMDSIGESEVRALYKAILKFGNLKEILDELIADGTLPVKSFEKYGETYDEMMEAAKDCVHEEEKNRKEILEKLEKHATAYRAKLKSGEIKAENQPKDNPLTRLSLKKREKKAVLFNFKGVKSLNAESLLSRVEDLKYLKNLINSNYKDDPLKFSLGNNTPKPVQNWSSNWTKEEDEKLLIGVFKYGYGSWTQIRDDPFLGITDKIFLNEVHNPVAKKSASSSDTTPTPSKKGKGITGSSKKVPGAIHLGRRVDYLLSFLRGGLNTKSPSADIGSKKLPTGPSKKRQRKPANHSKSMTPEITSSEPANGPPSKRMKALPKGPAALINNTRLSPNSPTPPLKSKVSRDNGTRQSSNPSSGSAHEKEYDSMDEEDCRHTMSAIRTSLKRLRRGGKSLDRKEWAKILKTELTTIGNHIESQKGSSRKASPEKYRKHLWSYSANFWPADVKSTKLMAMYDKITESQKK

Protein translocase subunit SecA (Escherichia coli (strain K12)), sequence (P10408 whole entry): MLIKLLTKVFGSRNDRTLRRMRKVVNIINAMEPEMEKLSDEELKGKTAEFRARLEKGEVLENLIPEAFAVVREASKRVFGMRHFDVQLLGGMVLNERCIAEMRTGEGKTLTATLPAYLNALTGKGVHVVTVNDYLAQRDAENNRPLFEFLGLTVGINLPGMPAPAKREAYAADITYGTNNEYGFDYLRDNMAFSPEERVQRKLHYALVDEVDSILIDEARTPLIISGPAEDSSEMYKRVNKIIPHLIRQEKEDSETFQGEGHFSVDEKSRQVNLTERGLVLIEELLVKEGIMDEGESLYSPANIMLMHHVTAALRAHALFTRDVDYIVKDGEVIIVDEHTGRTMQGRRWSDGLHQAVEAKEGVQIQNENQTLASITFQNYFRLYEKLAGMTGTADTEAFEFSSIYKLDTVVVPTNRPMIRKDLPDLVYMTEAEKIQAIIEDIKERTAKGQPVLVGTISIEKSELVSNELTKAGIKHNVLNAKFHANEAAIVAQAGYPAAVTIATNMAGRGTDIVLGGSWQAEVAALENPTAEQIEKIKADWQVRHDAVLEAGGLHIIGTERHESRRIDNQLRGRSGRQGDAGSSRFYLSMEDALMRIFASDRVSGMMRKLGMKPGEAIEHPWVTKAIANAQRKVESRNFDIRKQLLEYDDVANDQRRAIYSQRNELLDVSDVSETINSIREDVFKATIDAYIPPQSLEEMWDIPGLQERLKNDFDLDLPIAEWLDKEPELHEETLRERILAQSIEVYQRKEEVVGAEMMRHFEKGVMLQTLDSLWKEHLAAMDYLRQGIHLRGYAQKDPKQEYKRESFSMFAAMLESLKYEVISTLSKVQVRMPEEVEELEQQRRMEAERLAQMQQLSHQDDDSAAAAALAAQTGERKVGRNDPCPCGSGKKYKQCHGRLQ
Sialic acid-binding Ig-like lectin 9 (Homo sapiens), sequence (Q9Y336 whole entry): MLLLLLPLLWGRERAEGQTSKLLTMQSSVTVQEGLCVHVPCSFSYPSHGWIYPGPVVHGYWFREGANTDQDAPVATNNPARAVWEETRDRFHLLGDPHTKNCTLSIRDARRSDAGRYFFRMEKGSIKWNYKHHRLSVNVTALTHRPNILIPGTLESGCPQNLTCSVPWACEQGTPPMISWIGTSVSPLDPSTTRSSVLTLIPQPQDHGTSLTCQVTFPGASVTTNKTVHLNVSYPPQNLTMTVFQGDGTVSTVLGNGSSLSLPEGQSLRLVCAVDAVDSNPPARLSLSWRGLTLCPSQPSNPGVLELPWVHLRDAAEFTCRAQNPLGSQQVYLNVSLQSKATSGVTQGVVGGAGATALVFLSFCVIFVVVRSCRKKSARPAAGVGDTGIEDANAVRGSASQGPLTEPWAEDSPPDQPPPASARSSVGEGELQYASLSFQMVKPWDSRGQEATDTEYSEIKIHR

| SMILES | Percent Effect [1] | Percent Effect [2] | Percent Effect [3] | Percent Effect [4] | Percent Effect (Trypanosoma cruzi) | Percent Effect [5] | Percent Effect [6] | Percent Effect (Homo sapiens) | Percent Effect [7] | Percent Effect [8] | Percent Effect [9] |
| --- | --- | --- | --- | --- | --- | --- | --- | --- | --- | --- | --- |
| Cc1c(C(=O)NCC(C)C)nnn1-c1cccc2c1CCN(C)C2 | -4.34% | 2.63% | 0.913% | 2.87% | -0.682% | -2.37% | 11.2% | 18.4% | 5.32% | 15.6% | -0.534% |
| O=C(Cn1ccnc1)N1C[C@@H]2CC[C@H](Oc3ccccc3)[C@@H]2C1 | -4.17% | 9.46% | 7.42% | -4.28% | 2.77% | -1.16% | 16.2% | 12.3% | 3.23% | 11.7% | -11.8% |
| N#Cc1ccccc1OCCN1CCCCC1Cn1cncn1 (configuration not stated) | -2.06% | 5.41% | -28.6% | 8.52% | 5.94% | -5.61% | 3.78% | -11.9% | 12.3% | 16.1% | -11.1% |
| Cc1ccccc1-c1cc(C(=O)N2CCn3c(C)nnc3C2)[nH]n1 | -5.53% | 10.5% | -1.51% | 3.48% | 6.01% | 0% | 4.34% | 4.27% | -0.49% | 17.1% | -10.8% |
| Cc1nc(C)n(CC2CCCCN2CCC(=O)Nc2cc(C)on2)n1 (configuration not stated) | -3.16% | 6.33% | 3.99% | 1.14% | -1.13% | -0.645% | 11% | 5.13% | -7.29% | 12.7% | -9.87% |
| Cc1cnn(CC2CCCN2Cc2ncc(-c3ccccc3)o2)c1 (configuration not stated) | -1.68% | -5.41% | -10.1% | -3.94% | -9.53% | 4.01% | 8.11% | 10.7% | 10.3% | 18.5% | -6.8% |
| CNS(=O)(=O)c1ccc(C(=O)NC2CCc3nc(C)cn3C2)o1 (configuration not stated) | -4.88% | 7.89% | 5.73% | 6.53% | 2.26% | -3.45% | 11% | -11.5% | 3.43% | 17.1% | -10.4% |
| Cn1ccnc1CN1CC[C@@H](NS(C)(=O)=O)[C@@H]1Cc1cccnc1 | -2.5% | 8.11% | -0.0396% | -7.99% | -6.35% | -2.23% | 18.6% | 11.3% | 2.16% | 10.3% | -5.81% |
| CC(=O)c1cc(CC(=O)NCc2c(F)cccc2F)cs1 | 2.08% | 5.41% | -0.986% | 2.88% | 4.44% | 10.5% | 2.76% | 17.2% | 0.529% | 7.32% | 0.311% |
| CCCc1nc(CN2CCOC(Cn3cncn3)C2)no1 (configuration not stated) | -1.95% | 11.4% | -5.09% | -4.75% | -1.74% | 3.23% | 12.3% | 18.7% | 3.12% | 10.1% | -24.9% |
| Cc1noc(C(C)N2CCN(CCC(=O)N3CCCCC3)CC2)n1 (configuration not stated) | -2.79% | 10.5% | -2.48% | 3.61% | 4.19% | -16.6% | 9.68% | 21.2% | 3.19% | 15.6% | -5.47% |
| CC(C)[C@H](NC(=O)NC1CCS(=O)(=O)C1)C(=O)NCc1cccnc1 (some centres not stated) | 1.49% | -1.33% | 5.47% | 2.33% | -4.52% | -5.46% | 7.95% | -6.4% | 0% | 5.13% | 1.13% |
| Cc1cc(C)c(CNC(=O)NCc2ccc3c(c2)CCC3)c(=O)[nH]1 | -1.46% | 10.5% | -2.73% | 4% | -3.38% | 4.6% | 6.85% | 4.84% | 5.39% | 0% | 0.252% |
| CC1(C(=O)N2CCOCC2)CN(Cc2ccccc2F)CCO1 (configuration not stated) | -2.69% | 8% | 12% | 4.39% | -4.13% | 0.699% | -1.15% | 17% | 3.19% | 8.97% | -1.88% |
| CCC(O)CN1CCN(C(=O)c2ccnc(N(C)C)c2)CC1 (configuration not stated) | -1.16% | 5.41% | -5.16% | 13% | 6.37% | 14.3% | 4.83% | -0.0962% | 1.59% | 12.2% | -4.75% |
| Cc1nccn1-c1cc(CNC(=O)C(C)(C)C)ccn1 | -0.152% | 11% | 4.7% | 6.88% | 0.588% | 34.1% | 18.1% | -3.27% | 2.15% | 17.5% | -6.75% |
| Cc1nc(C2CCCN2Cc2nnc(C3CC3)o2)no1 (configuration not stated) | -2% | 2.7% | 4.19% | 3.15% | -1.21% | -0.554% | 17.2% | 16.6% | 9.9% | 18.3% | -3.91% |
| Cc1cnn(C2CN(CC(O)c3ccc(F)cc3)C2)c1 (configuration not stated) | 1.74% | -2.67% | -7.34% | 3.97% | 2.82% | 8.33% | 3.31% | 17.9% | 6.01% | 13.6% | 105% |
| Cc1nc(CN2C[C@@H]3CN(C(=O)C4CC4)C[C@@H]3C2=O)cs1 | -1.35% | 18.9% | 1.84% | -11.9% | -5.57% | 4.78% | 14.9% | 18.6% | 1.08% | 10.3% | -6.89% |
| COc1ncccc1CN1Cc2nnn(C)c2C(COCC2CC2)C1 (configuration not stated) | -1.6% | 7.79% | 4.07% | -3.49% | -5.62% | 3.23% | 1.92% | 2.8% | 4.23% | 14.1% | -4.09% |
| CN(CCCC#N)C1CCCN(Cc2noc(C3CC3)n2)C1 (configuration not stated) | -1.64% | 15.3% | -17% | 7.77% | 0.68% | 5.74% | 12.8% | -4.02% | 4.21% | 7.69% | -5.25% |
| CCC1CN(Cc2ccccc2)CCN1Cc1nnc(C2CCC2)o1 (configuration not stated) | -1.22% | 2.74% | -2.21% | 8.69% | 6.07% | 5.91% | 1.95% | -3.45% | 1.07% | 5% | -0.293% |
